Assay outcomes (PubChem)
In the library only some 1.9% were active in any assay of this set; here they are far more common.
NPSR antag: qHTS Assay for Antagonists of the Neuropeptide S Receptor: cAMP Signal Transduction; AID 1461, 2008; Potency, µM (series often up to 38.3 µM), inactives show at the top dose activity change, negative = inhibition, actives largely listed as inhibitors; CHO-NPSR cells, cAMP TR-FRET, antagonist mode; actives 1% (n = 220,000); also: % is scaled to controls: 0 for no effect and ±100 for the full control effect; nearly all actives have a fitted effect of over 50% in size
Target sequence (Q6W5P4 whole entry, looked up): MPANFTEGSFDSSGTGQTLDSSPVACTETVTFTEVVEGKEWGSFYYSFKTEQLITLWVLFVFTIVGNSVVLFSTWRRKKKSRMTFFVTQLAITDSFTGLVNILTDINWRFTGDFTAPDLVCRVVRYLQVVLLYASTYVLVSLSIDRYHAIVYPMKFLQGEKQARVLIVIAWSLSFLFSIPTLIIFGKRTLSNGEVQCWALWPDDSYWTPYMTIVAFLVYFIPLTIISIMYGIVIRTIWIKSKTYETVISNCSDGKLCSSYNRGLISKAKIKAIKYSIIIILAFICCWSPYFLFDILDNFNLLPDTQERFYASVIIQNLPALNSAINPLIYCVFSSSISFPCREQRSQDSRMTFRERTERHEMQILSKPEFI
ERK EGF block: qHTS Assay for Inhibitors of the ERK Signaling Pathway using a Homogeneous Screening Assay; Stimulation with EGF; actives 0.41% (n = 130,000); HEK293-V1b, EGF-stimulated phospho-ERK AlphaScreen; AID 1454, 2008; Potency, µM (top dose mostly 11.5 µM), inactives show top-dose activity change, negative = inhibition, hits mostly inhibitors;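 also: plate controls were stimulated vehicle wells for no effect and unstimulated vehicle basal for full effect; nearly all actives have a fitted effect of over 55% in size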
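After overnight plating in 1% FBS, HEK293-V1b cells received test compound for half an hour, then a 5 min pulse of EGF (25 nM); ERK phosphorylation in lysates was read by bead-based AlphaScreen.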
IMPase Li cell: qHTS Assay for Identifying the Cell-Membrane Permeable IMPase Inhibitors: Potentiation with Lithium. CHO-M1 cells, IP1 TR-FRET (IP-One), carbachol + lithium. Potency, µM (series often up to 59.4 µM), for the others: top-dose activity, negative = IMPase inhibition, actives largely listed as inhibitors. actives 0.35% (n = 210,000). AID 1457, 2008;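 also: IP1 builds up when IMPase is blocked and the TR-FRET signal falls; plate controls were basal vehicle for no effect and high inhibitor control for full effect; nearly all actives have a fitted effect of over 50% in size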
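IP1 accumulation measured by competitive TR-FRET in lysed CHO-M1 cells after 30 min compound exposure at 37C, with a small lithium addition to potentiate weak responses. Hill-equation AC50 from ratio and donor-channel data.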
HTT cytoprotect: qHTS Multiplex Assay to Identify Dual Action Probes in a Cell Model of Huntington: Cytoprotection (ATP) | PC12 HTT-Q103 induced, cytoprotection, ATP luminescence, 40 h | Potency, µM (highest dose often 56.4 µM), for the others: cytoprotection (ATP increase), hits mostly activators | actives 0.14% (n = 230,000); also: % of control where 0% means no effect; nearly all actives have a fitted effect of over 45% in size
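Compounds added alongside 100 nM tebufenozide, which induces toxic Q103 huntingtin exon 1-GFP in stable PC12 cells; surviving cells quantified by luminescent ATP measurement. Medium: phenol red-free DMEM, 5% equine and 5% calf serum.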
HTT aggregate: qHTS Multiplex Assay to Identify Dual Action Probes in a Cell Model of Huntington: Aggregate Formation (GFP); PC12 HttQ103-GFP aggregates, Acumen cytometry, 40 h; Potency, µM (highest dose often 46.1 µM), for the others: at the top dose activity change, negative = inhibition, actives largely listed as inhibitors; actives 1.1% (n = 220,000); also: % is scaled to controls: 0 for no effect and ±100 for the full control effect; nearly all actives have a fitted effect of over 60% in size
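Multiplexed with ATP-based cell death, this channel scores GFP aggregates in PC12 cells expressing inducible HTTex1-Q103-GFP. Induction used 100 nM tebufenozide; compounds were tested in concentration series.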
Active calls of the source: *; ! = repeats disagree; [ ] = remark or other dose. Calls follow the shape of the dose curve; as a rule, active = well fitted curve in the direction sought with a large enough effect; inconclusive = small, poorly fitted or top-dose-only effect, or another doubt; inactive = no such curve, though single readings can be large; an effect the other way counts as inactive or inconclusive. Potency is read from the fitted curve at half-maximal effect.

O=C1/C(=C/c2ccc([N+](=O)[O-])cc2)C=C(c2ccccc2)N1c1ccc(O)cc1 was read as NPSR antag 13µM*, IMPase Li cell 22%[38.3 µM], HTT cytoprotect -110% and HTT aggregate -9%.
For CCN(CC)CCCNc1ncnc2ccccc12 the results were NPSR antag -26%, ERK EGF block 14%, IMPase Li cell 7%, HTT cytoprotect 2%[10 µM] and HTT aggregate 13%[9.22 µM].
CN(C)C=Nc1c(C(=O)c2ccccc2)sc2nccc(N(C)C)c12 was read as NPSR antag -7%, ERK EGF block -4%, IMPase Li cell 5% and HTT aggregate 6.3µM*.
For COc1ccc(-n2nc(C)cc2Nc2ccccc2C(=O)O)cc1 the results were NPSR antag 22%, ERK EGF block 17%[57.5 µM], HTT cytoprotect 14%[10 µM] and HTT aggregate 11%[9.22 µM].
C[C@@H](C(=O)Nc1ccc2ccccc2c1)[C@H]1C[C@]1(C)[C@H](NS(=O)(=O)c1ccc2ccccc2c1)c1ccccc1 was read as ERK EGF block 0%, IMPase Li cell -7% and HTT cytoprotect 13%.
Screening CC(C)(C)c1ccc(C(=O)CCCN2CCC(OC(c3ccccc3)c3ccccc3)CC2)cc1 returned HTT cytoprotect -99% and HTT aggregate inconclusive.
`CCc1cc(=O)oc2cc(C)cc(O)c12` gave NPSR antag 11%[46.1 µM], IMPase Li cell 3.2µM*, HTT cytoprotect 4% and HTT aggregate inconclusive.
[Cu].[O-]/N=C1/C(=[OH+])Nc2ccccc21.[O-]Nc1c(O)[nH]c2ccccc12 was read as HTT cytoprotect -4%[10 µM].
For O=C(NC1CCCC1)c1cc2c(ccc3ccccc32)o1 the results were NPSR antag -22%[46.1 µM], IMPase Li cell 38%[38.3 µM], HTT cytoprotect -38% and HTT aggregate 11µM*.
`CC1CN(S(=O)(=O)c2ccc(Cl)c(C(F)(F)F)c2)CC(C)O1` (centres undefined) gave NPSR antag 4%[46.1 µM], IMPase Li cell 10µM*, HTT cytoprotect 4%[0.074 µM] and HTT aggregate -11%.
For C[C@@H]1C(=O)CC2C(C)(C)CCC[C@]2(C)[C@@]1(O)CCc1ccoc1 (some centres undefined) the results were ERK EGF block -1%, IMPase Li cell 16% and HTT cytoprotect -4%.
For Cc1cc(CN2CCN(CCC#N)CC2)c(O)c(C2(C)CCCCC2)c1 the results were NPSR antag 10µM*, IMPase Li cell 22%[38.3 µM], HTT cytoprotect -11% and HTT aggregate -14%.
`CCCN(Cc1cc2cc(C)ccc2[nH]c1=O)C(=O)c1cccc(OC)c1` gave NPSR antag -11%[46.1 µM], IMPase Li cell 22%, HTT cytoprotect -26%[0.074 µM] and HTT aggregate 10µM*.
COC(=O)C1=C(C(=O)OC)[C@@H]2N(C)c3ccc(OC)cc3[C@@]23C[C@@H](C(=O)OC)N(S(=O)(=O)c2ccc(C#N)cc2)C3=N1 was read as IMPase Li cell 2% and HTT cytoprotect -15%[10 µM].
`O=C(O)CCc1cc(I)c(O)c(I)c1` gave IMPase Li cell 11% and HTT cytoprotect 15%.
`COc1ccccc1-c1nnc(NC(=O)OCC(C)C)s1` gave NPSR antag -14%[46.1 µM], IMPase Li cell 11µM*, HTT cytoprotect -11% and HTT aggregate -1%.
`CCN(CC)S(=O)(=O)c1ccc2c(c1)nc(CCC(=O)Nc1cccc(C(F)(F)F)c1)n2CC` gave NPSR antag inconclusive, IMPase Li cell 6%[38.3 µM], HTT cytoprotect -50% and HTT aggregate -29%.
Screening Cc1c(O)ccc2c1OCO2 returned HTT cytoprotect 4%[10 µM].
Screening CN(C)C=Nc1ncc2c3ccccc3n(CCN(C)C)c2c1C#N returned NPSR antag -6%[46.1 µM], IMPase Li cell -4%[38.3 µM], HTT cytoprotect -28%[0.074 µM] and HTT aggregate 2.8µM*.
